The source made the active and inactive calls. How the source made its calls: active means hit-call score of the fitted dose curve at least 0.9, where 1 is the maximum; inactive means score below 0.9.
Assays:
[1] = read-out: Urokinase-type plasminogen activator receptor (uPAR), PLAUR (gene 5329); assay: BSK_CASM3C_uPAR: BioMAP Diversity Plus: CASM3C Assay for Urokinase-type plasminogen activator receptor (uPAR) Biomarker Activity (AID 2283054); conditions: primary human coronary artery smooth muscle cells; actives raise or lower the signal;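 further: cell-surface uPAR protein level quantified by ELISA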
[2] = read-out: Vascular cell adhesion molecule 1 (VCAM1), VCAM1 (gene 7412); assay: BSK_CASM3C_VCAM1: BioMAP Diversity Plus: CASM3C Assay for Vascular cell adhesion molecule 1 (VCAM1) Biomarker Activity (AID 2283055); conditions: primary human coronary artery smooth muscle cells; actives raise or lower the signal;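 further: VCAM-1 protein level quantified by ELISA on the cells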
[3] = read-out: Collagen III, COL3A1 (gene 1281); assay: BSK_hDFCGF_CollagenIII: BioMAP Diversity Plus: hDFCGF Assay for Collagen III Biomarker Activity (AID 2283056); conditions: primary human foreskin fibroblasts; actives raise or lower the signal
In short: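 Human foreskin primary fibroblasts were exposed to test chemicals for 24 h, after which collagen III was quantified by ELISA. Activity was fitted bidirectionally against DMSO as negative control and baseline.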

[4] = read-out: Epidermal growth factor receptor (EGFR), EGFR (gene 1956); assay: BSK_hDFCGF_EGFR: BioMAP Diversity Plus: hDFCGF Assay for Epidermal growth factor receptor (EGFR) Biomarker Activity (AID 2283057); conditions: primary human foreskin fibroblasts; actives raise or lower the signal
In short: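 Measured by ELISA: EGFR levels on primary human foreskin fibroblasts 24 h after chemical treatment, analysed relative to DMSO with bidirectional fitting.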

[5] = read-out: Interleukin-8 (IL8), CXCL8 (gene 3576); assay: BSK_hDFCGF_IL8: BioMAP Diversity Plus: hDFCGF Assay for Interleukin-8 (IL8) Biomarker Activity (AID 2283058); conditions: primary human foreskin fibroblasts; actives raise or lower the signal
In short: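 hDFCGF human dermal fibroblasts; 24 h chemical exposure; IL-8 by ELISA; bidirectional curve fit vs DMSO baseline; gain or loss of signal scored.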

[6] = BSK_hDFCGF_Proliferation: Cell Proliferation Assessment in the BioMAP Diversity Plus: hDFCGF Assay (AID 2283059); conditions: primary human foreskin fibroblasts;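 further: curves fitted for both rise and fall of signal versus DMSO baseline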
In short: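 This proliferation readout used SRB total-protein staining of human foreskin fibroblasts […], normalized to DMSO with bidirectional curve fitting.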

[7] = BSK_hDFCGF_SRB: Viability Assessment in the BioMAP Diversity Plus: hDFCGF Assay (AID 2283061); conditions: primary human foreskin fibroblasts;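 further: cells exposed to compound for 24 h before the read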
In short: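 Human foreskin primary fibroblasts were treated with compound and assessed 24 h after dosing. Total protein was measured by sulforhodamine B staining (0.1% SRB after 10% TCA fixation, 560 nm read) as a cytotoxicity marker, with bidirectional fitting against DMSO baseline.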

[8] = read-out: Monokine induced gamma interferon (MIG), CXCL9 (gene 4283); assay: BSK_hDFCGF_MIG: BioMAP Diversity Plus: hDFCGF Assay for Monokine induced gamma interferon (MIG) Biomarker Activity (AID 2283063); conditions: primary human foreskin fibroblasts; actives raise or lower the signal
In short: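 ELISA read-out of MIG from primary human dermal fibroblasts 24 h post-dosing. Gain or loss of signal fitted bidirectionally, DMSO as baseline.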

[9] = read-out: Macrophage colony-stimulating factor (MCSF), CSF1 (gene 1435); assay: BSK_hDFCGF_MCSF: BioMAP Diversity Plus: hDFCGF Assay for Macrophage colony-stimulating factor (MCSF) Biomarker Activity (AID 2283060); conditions: primary human foreskin fibroblasts; actives raise or lower the signal
In short: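 Human foreskin primary fibroblasts were treated with test chemical for 24 h, and M-CSF was then measured by ELISA. Data were fitted bidirectionally against DMSO as the negative control and activity baseline.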

[10] = read-out: TIMP metallopeptidase inhibitor 1 (TIMP1), TIMP1 (gene 7076); assay: BSK_hDFCGF_TIMP1: BioMAP Diversity Plus: hDFCGF Assay for TIMP metallopeptidase inhibitor 1 (TIMP1) Biomarker Activity (AID 2283062); conditions: primary human foreskin fibroblasts; actives raise or lower the signal
In short: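 Primary human foreskin fibroblasts in the hDFCGF system were dosed with compound for 24 h, then TIMP-1 was measured by ELISA. Activity was fitted bidirectionally relative to DMSO control; parallel SRB staining assessed cytotoxicity.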

Measured: AC50

CC(O)CC(C)(C)O (stereo not given)
active: [6] 14.1 µM
not listed: [9] | [10]
inactive: all other assays above

c1ccc(C[n+]2cccc3ccccc32)cc1
inactive: all assays above

Oc1ccccc1
inactive: all assays above

NC(=O)c1nc(-c2cccc(-c3cc(F)ccc3OCC(F)(F)C(F)(F)F)c2)n[nH]1
inactive: [2] | [4]
active: [1] 32 µM | [3] 17.7 µM | [5] 39.3 µM | [6] 31.1 µM | [9] 44 µM | [7] 36.4 µM | [8] 35 µM

CC1=CC(=O)/C(=C(/C)O)C(=O)O1
inactive: all assays above

O=C(O)c1ccccc1-n1cc(C(=O)O)c(=O)c2cc(Nc3c(F)cc(F)cc3Cl)c(Cl)cc21
not listed: [9]
inactive: all other assays above

COc1cc(C(=O)NC2CCN(C)CC2)ccc1Nc1ncc2c(n1)N(C1CCCC1)CC(F)(F)C(=O)N2C
active: [1] 24.2 µM | [2] 14.1 µM | [3] 19 µM | [5] 23.8 µM | [6] 4.95 µM | [9] 14.9 µM | [7] 16 µM | [8] 6.25 µM
inactive: [4]

CC1(C)NC(=O)N(c2ccc([N+](=O)[O-])c(C(F)(F)F)c2)C1=O
not listed: [9] | [10]
inactive: all other assays above

O=C(O)c1ccccc1C(=O)OCc1ccccc1
not listed: [9] | [10]
inactive: all other assays above

c1ccc2ccccc2c1
not listed: [4]
inactive: all other assays above

O=C(Nc1ccc(Cl)cc1)Nc1ccc(Cl)c(Cl)c1
inactive: [2] | [5] | [10]
active: [1] 9.76 µM | [3] 0.148 µM | [4] 1 µM | [6] 0.477 µM | [7] 0.138 µM | [8] 0.148 µM

O=c1[nH]sc2ccccc12
active: [1] 11.3 µM | [2] 10.7 µM | [3] 20 µM | [5] 20 µM | [6] 0.281 µM | [7] 7.21 µM | [10] 11.8 µM | [8] 5.92 µM
inactive: [4]

Clc1cc(Cl)c2c(c1)N=C1CCCCCN1C2
inactive: all assays above

O=C1O[C@H]([C@@H](O)CO)C(O)=C1O
not listed: [9] | [10]
inactive: all other assays above

CCCCCCCCOc1ccc(C(=O)c2ccccc2)c(O)c1
active: [6] 20 µM
not listed: [9] | [10]
inactive: all other assays above

O=C(O)Cn1c(=O)n(Cc2ccc(Br)cc2F)c(=O)c2ccc(Cl)cc21
not listed: [10]
inactive: all other assays above

COCC(C)OCC(C)OCC(C)O (stereo not given)
not listed: [9]
inactive: all other assays above

CCN(Cc1cccc(S(=O)(=O)O)c1)c1ccc(C(=C2C=CC(=[N+](CC)Cc3cccc(S(=O)(=O)O)c3)C=C2)c2ccccc2S(=O)(=O)[O-])cc1
not listed: [10]
inactive: all other assays above

NCc1cccc(C2CCN(C(=O)c3ccc(C#Cc4ccccc4F)o3)CC2)c1
active: [1] 30.7 µM | [2] 15.9 µM | [3] 5.12 µM | [4] 12.6 µM | [5] 11.9 µM | [6] 5.81 µM | [7] 10.1 µM | [8] 11.7 µM

CCCCCCCC[Si](OCC)(OCC)OCC
inactive: [4]
